Source: PubChem BioAssay AID1159580 (chemical genetic matrix, 2015)
Values joined by “and” are separate entries in the source; they are usually repeats but may differ in a detail not shown here. Equal values may be shown once. In all, about 5,500 compounds went through this assay and about 2,000 (36%) were called active. About 18% were inconclusive and are not listed. Cut-off read from the data, not from the text of the source: active = normalized growth mostly below about 0.91 (no sharp cut-off); inconclusive = no clear call, values can overlap the other calls; inactive = mostly above about 0.92. This is one part of the list.

Assay: chemical genetic growth profiling, strain panel (AID 1159580);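 note: tested at 20 µM; growth read once vehicle control cultures reached saturation at 30 °C; 1 = growth at the plate median or of vehicle wells; lower values mean less growth of the strain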
Details: S. cerevisiae deletion strains, growth OD

Measured: normalized growth

CO[C@@H]1[C@@H](OC(N)=O)[C@@H](O)[C@H](Oc2ccc3c(O)c(NC(=O)c4ccc(O)c(CC=C(C)C)c4)c(=O)oc3c2C)OC1(C)C
inactive: locus YAL013W, strain DEP1, stronger effect = lower value 1.02 | locus YAL021C, strain ccr4, stronger effect = lower value 1.03 | locus YAL026C, strain drs2, stronger effect = lower value 1.02 | locus YAL030W, strain snc1, stronger effect = lower value 1.03 | locus YBL061C, strain skt5, stronger effect = lower value 1.02 | locus YBR009C, strain hhf1, stronger effect = lower value 1.02 | locus YBR021W, strain FUR4, stronger effect = lower value 1.04 | locus YBR023C, strain chs3, stronger effect = lower value 1.04 | locus YBR171W, strain sec66, stronger effect = lower value 1.06 | locus YBR229C, strain ROT2, stronger effect = lower value 1.01 | locus YBR231C, strain swc5, stronger effect = lower value 1.04 | locus YBR279W, strain paf1, stronger effect = lower value 1.05 | locus YCL011C, strain gbp2, stronger effect = lower value 1.03 | locus YCL016C, strain dcc1, stronger effect = lower value 1.04 | locus YCL029C, strain bik1, stronger effect = lower value 0.995 | locus YCL061C, strain MRC1, stronger effect = lower value 1.03 | locus YCL069W, strain vba3, stronger effect = lower value 1.03 | locus YCR088W, strain abp1, stronger effect = lower value 1.04 | locus YDL005C, strain med2, stronger effect = lower value 1.04 | locus YDL035C, strain GPR1, stronger effect = lower value 1.01 | locus YDL040C, strain nat1, stronger effect = lower value 1.03 | locus YDL074C, strain BRE1, stronger effect = lower value 0.955 | locus YDL101C, strain DUN1, stronger effect = lower value 1.02 | locus YDL134C, strain PPH21, stronger effect = lower value 1.01 | locus YDL185W, strain tfp1, stronger effect = lower value 0.945 | locus YDL192W, strain arf1, stronger effect = lower value 0.988 | locus YDR001C, strain nth1, stronger effect = lower value 1.03 | locus YDR069C, strain doa4, stronger effect = lower value 1.01 | locus YDR101C, strain arx1, stronger effect = lower value 1.01 | locus YDR137W, strain rgp1, stronger effect = lower value 0.998 | locus YDR150W, strain NUM1, stronger effect = lower value 1.02 | locus YDR159W, strain sac3, stronger effect = lower value 0.98 | locus YDR162C, strain NBP2, stronger effect = lower value 0.968 | locus YDR195W, strain ref2 1.04 | locus YDR297W, strain sur2, stronger effect = lower value 1.03 | locus YDR318W, strain mcm21, stronger effect = lower value 0.991 | locus YDR334W, strain swr1, stronger effect = lower value 1.03 | locus YDR335W, strain msn5, stronger effect = lower value 1.06 | locus YDR388W, stronger effect = lower value 0.991 | locus YDR392W, strain spt3, stronger effect = lower value 0.999 | locus YDR502C, strain sam2, stronger effect = lower value 0.999 | locus YEL003W, strain gim4, stronger effect = lower value 0.999 | locus YEL037C, strain rad23, stronger effect = lower value 1.04 | locus YEL061C, strain CIN8 (second series), stronger effect = lower value 1.02 | locus YEL061C, strain CIN8, stronger effect = lower value 0.992 | locus YER015W, strain faa2, stronger effect = lower value 1.04 | locus YER016W, strain bim1, stronger effect = lower value 1.03 | locus YER110C, stronger effect = lower value 0.985 | locus YER111C, strain swi4, stronger effect = lower value 1.03 | locus YER155C, strain BEM2 (second series), stronger effect = lower value 1.06 | locus YER155C, strain BEM2, stronger effect = lower value 1.04 | locus YER167W, strain BCK2, stronger effect = lower value 1.02 | locus YFR010W, strain ubp6, stronger effect = lower value 1.02 | locus YGL078C, strain dbp3, stronger effect = lower value 0.954 | locus YGL086W, strain mad1, stronger effect = lower value 1.02 | locus YGL167C, strain pmr1, stronger effect = lower value 1.02 | locus YGL173C, strain kem1, stronger effect = lower value 1.05 | locus YGL227W, strain vid30, stronger effect = lower value 1.03 | locus YGL240W, strain doc1, stronger effect = lower value 1.01 | locus YGL248W, strain PDE1, stronger effect = lower value 1.02 | locus YGL253W, strain hxk2, stronger effect = lower value 1 | locus YGR078C, strain PAC10, stronger effect = lower value 1.01 | locus YGR135W, strain pre9, stronger effect = lower value 0.993 | locus YGR229C, strain SMI1, stronger effect = lower value 1.01 | locus YGR252W, strain gcn5, stronger effect = lower value 1.16 | locus YHR013C, strain ard1, stronger effect = lower value 1.05 | locus YHR027C, strain rpn1, stronger effect = lower value 1.04 | locus YHR030C, strain SLT2, stronger effect = lower value 1.02 and 0.882 | locus YHR079C, strain IRE1 (second series), stronger effect = lower value 0.986 | locus YHR079C, strain IRE1, stronger effect = lower value 0.87 | locus YHR094C, strain hxt1, stronger effect = lower value 0.995 | locus YHR129C, strain ARP1, stronger effect = lower value 1 | locus YHR142W, strain chs7, stronger effect = lower value 1.01 | locus YHR200W, strain rpn10, stronger effect = lower value 0.989 | locus YIL066C, strain RNR3, stronger effect = lower value 1.01 | locus YIL073C, strain SPO22, stronger effect = lower value 0.71 | locus YIL125W, strain kgd1, stronger effect = lower value 0.964 | locus YIR030C, strain dcg1, stronger effect = lower value 0.992 | locus YJL092W, strain hpr5, stronger effect = lower value 1.03 | locus YJL095W, strain BCK1 (second series), stronger effect = lower value 1.04 | locus YJL095W, strain BCK1, stronger effect = lower value 1.04 and 0.919 | locus YJL115W, strain asf1, stronger effect = lower value 1.04 | locus YJL129C, strain trk1, stronger effect = lower value 0.971 | locus YJL134W, strain LCB3, stronger effect = lower value 1.01 | locus YJL154C, strain vps35, stronger effect = lower value 1.04 | locus YJL164C, strain tpk1, stronger effect = lower value 1.02 | locus YJL166W, strain qcr8, stronger effect = lower value 1.04 | locus YJL168C, strain set2, stronger effect = lower value 0.988 | locus YJL187C, strain SWE1 (second series), stronger effect = lower value 1.01 | locus YJL187C, strain SWE1, stronger effect = lower value 1.03
